Dicer inh = human Dicer pre-microRNA cleavage inhibition | z-score at 25 µM | Q9UPY3 | actives 6% (n = 47,000) | cat-ELCCA pre-miR-21 Dicer processing, chemiluminescence; active compounds read high; in the data active = z-score above about 3, passing the limit was not always enough;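 note: plate controls were vehicle for no effect and no enzyme for full effect; higher signal means more uncleaved substrate so more Dicer inhibition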
Target sequence (Q9UPY3 whole entry, looked up): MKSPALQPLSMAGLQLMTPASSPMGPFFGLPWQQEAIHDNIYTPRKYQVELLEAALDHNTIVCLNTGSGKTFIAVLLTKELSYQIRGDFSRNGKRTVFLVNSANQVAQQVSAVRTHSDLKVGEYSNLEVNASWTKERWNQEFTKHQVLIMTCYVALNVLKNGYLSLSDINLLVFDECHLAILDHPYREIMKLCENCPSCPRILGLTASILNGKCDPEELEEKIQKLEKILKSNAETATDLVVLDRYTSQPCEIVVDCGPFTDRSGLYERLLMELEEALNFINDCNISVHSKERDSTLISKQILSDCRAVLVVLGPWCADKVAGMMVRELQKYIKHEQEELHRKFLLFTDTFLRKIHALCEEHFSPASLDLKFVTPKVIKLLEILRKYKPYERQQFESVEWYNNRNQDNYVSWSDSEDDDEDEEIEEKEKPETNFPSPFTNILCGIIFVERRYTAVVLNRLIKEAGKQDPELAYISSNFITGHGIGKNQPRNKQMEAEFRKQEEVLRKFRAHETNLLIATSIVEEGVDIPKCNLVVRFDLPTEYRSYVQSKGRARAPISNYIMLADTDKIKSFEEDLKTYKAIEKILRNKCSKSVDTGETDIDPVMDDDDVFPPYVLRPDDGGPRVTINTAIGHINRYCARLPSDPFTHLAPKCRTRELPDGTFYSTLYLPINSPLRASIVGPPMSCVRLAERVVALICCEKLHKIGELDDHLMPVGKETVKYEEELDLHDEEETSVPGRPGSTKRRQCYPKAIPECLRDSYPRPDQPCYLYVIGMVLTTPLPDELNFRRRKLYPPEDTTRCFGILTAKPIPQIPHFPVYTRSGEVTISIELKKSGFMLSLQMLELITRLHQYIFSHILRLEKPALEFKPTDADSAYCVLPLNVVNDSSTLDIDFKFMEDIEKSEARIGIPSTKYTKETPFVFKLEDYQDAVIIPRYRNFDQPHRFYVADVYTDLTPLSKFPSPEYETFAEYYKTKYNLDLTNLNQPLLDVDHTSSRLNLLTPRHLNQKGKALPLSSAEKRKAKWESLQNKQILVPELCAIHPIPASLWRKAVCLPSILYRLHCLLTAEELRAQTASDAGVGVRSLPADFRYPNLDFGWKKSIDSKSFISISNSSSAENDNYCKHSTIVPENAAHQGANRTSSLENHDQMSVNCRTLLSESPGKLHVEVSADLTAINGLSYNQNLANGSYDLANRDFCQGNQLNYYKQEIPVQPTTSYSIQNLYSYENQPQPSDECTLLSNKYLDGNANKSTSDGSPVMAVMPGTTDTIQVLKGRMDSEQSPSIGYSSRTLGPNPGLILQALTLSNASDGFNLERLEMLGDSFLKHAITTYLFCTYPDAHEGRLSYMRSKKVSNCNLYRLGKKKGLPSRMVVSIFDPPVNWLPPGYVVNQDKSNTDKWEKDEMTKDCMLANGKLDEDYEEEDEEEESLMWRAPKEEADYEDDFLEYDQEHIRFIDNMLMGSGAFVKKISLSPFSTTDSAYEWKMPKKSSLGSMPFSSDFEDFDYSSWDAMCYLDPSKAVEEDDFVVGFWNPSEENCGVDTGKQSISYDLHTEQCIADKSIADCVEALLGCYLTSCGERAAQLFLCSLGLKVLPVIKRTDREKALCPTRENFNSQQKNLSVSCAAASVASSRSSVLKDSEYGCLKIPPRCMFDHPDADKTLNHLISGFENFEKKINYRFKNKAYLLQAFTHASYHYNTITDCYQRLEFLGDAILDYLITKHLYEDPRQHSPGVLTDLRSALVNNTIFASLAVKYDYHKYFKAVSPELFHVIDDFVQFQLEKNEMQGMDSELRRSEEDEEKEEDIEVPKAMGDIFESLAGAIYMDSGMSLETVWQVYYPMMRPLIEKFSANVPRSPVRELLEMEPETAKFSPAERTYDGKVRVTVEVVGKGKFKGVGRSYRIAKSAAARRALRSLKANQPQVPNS
* marks the source's active call; other numbers are inactive results. The full list was thinned out, with hits kept by preference.

Results for O=C1C=C(NCc2ccco2)CC(c2ccc(Cl)cc2)C1 (centres undefined) ?
Dicer inh: 0.03

How did COC(=O)/C=C1/OC(c2ccccc2)=CC1=O do in these assays?
Dicer inh: -0.48

Results for COc1cccc(C2CC(C(F)(F)F)n3ncc(C(=O)O)c3N2)c1 (centres undefined) ?
Dicer inh: -0.84

Results for O=C(Nc1ccc(N2CCOCC2)nc1N1CCOCC1)c1cccc(C(F)(F)F)c1 ?
Dicer inh: 1.5

How did Cc1ccc(N2C(=O)CC(Sc3nnc(C)s3)C2=O)c(C)c1 (centres undefined) do in these assays?
Dicer inh: 0.82

What do the screens show for `COc1ccc(CN2C(=O)c3oc4ccc(C)cc4c(=O)c3C2c2ccc(O)c(OC)c2)cc1` (centres undefined)?
Dicer inh: -0.31

What do the screens show for `Cc1ccc2c(c1)-c1cc(C)nn1C(c1cc(C)ccc1O)N2` (centres undefined)?
Dicer inh: 1

Results for Cc1nnc(SCC(=O)c2c[nH]c3ccccc23)n1-c1ccccc1 ?
Dicer inh: 4.3*

How did CCc1ccc2[nH]c(C(=O)Nc3ccc(Br)c(C)n3)cc2c1 do in these assays?
Dicer inh: 44*

Results for Cc1ccccc1NC(=O)/C=C/C(=O)O ?
Dicer inh: -0.63

What do the screens show for `CCOc1cc(C2c3c(oc4ccc(F)cc4c3=O)C(=O)N2c2nnc(CC(C)C)s2)ccc1O` (centres undefined)?
Dicer inh: 0.48

How did CN1C(=O)C(O)(CC(=O)c2ccccc2)c2ccccc21 (centres undefined) do in these assays?
Dicer inh: 2

Results for COC(=O)c1ccc(Cn2nnc3sc4c(c3c2=O)CCCC4)cc1 ?
Dicer inh: 0.73

How did COC(=O)c1c(C)oc2cc(Br)c(OCc3ccc(F)cc3)cc12 do in these assays?
Dicer inh: -2.7

How did CC1=CC(C)(C)N(C(=O)c2ccc(F)cc2)c2cc3c(cc21)OCO3 do in these assays?
Dicer inh: 4.6*

How did CC(C)(C)NC(=O)C1c2ccccc2Oc2ccccc21 do in these assays?
Dicer inh: 1.8

What do the screens show for `CCCC1=C(C(=O)OCC)C(c2ccc(O)cc2)n2c(nc3ccccc32)N1` (centres undefined)?
Dicer inh: 3.6*

What do the screens show for `CC1(C)S[C@@H]2[C@H](NC(=O)C(C(=O)O)c3ccsc3)C(=O)N2[C@H]1C(=O)O` (some centres undefined)?
Dicer inh: 0.64

What do the screens show for `CCOC(=O)c1cnn(-c2ccccc2)c1NC(=O)Nc1ccccc1`?
Dicer inh: 4.1*

How did CC(C)(C)OC(=O)NCC(=O)NNC(=S)Nc1ccccc1 do in these assays?
Dicer inh: -0.45

How did Nc1nc2ccccc2n1Cc1ccccc1 do in these assays?
Dicer inh: -0.02

Results for CC1=C(C(=O)OCc2ccccc2)C(c2cc3c(cc2Cl)OCO3)CC(=O)N1 (centres undefined) ?
Dicer inh: 0.9

How did O=C(O)c1ccc(Nc2ncnc3ccc(Br)cc23)cc1 do in these assays?
Dicer inh: 4.9*

Results for Cc1ccc(F)cc1NC(=O)Nc1cc(C(C)(C)C)nn1C ?
Dicer inh: 4*

What do the screens show for `Cc1onc(-c2c(Cl)cccc2Cl)c1NC(=O)OCc1c(F)cccc1Cl`?
Dicer inh: 4*

What do the screens show for `CCCCN1CCCCC1C(=O)Nc1c(C)cccc1C` (centres undefined)?
Dicer inh: 0.97

Results for CN1C(=O)c2cccc3cc([N+](=O)[O-])cc(c23)C1=O ?
Dicer inh: 0.58

What do the screens show for `CCc1ccc(C(=O)CC2(O)C(=O)Nc3ccccc32)cc1` (centres undefined)?
Dicer inh: -0.1

How did O=C(CSc1nc(-c2ccco2)cc(C(F)(F)F)n1)Nc1ccc(Cl)cc1 do in these assays?
Dicer inh: 1.3

How did CC(C)(C)C(=O)/C(C#N)=C/c1c(Cl)cccc1Cl do in these assays?
Dicer inh: -0.78

How did O=C(CN1C(=O)c2cccc3cccc1c23)N1CCN(c2ccc(F)cc2)CC1 do in these assays?
Dicer inh: -0.9

Results for CSC(=NC(=O)c1c(Cl)cccc1Cl)N1CCCC1 ?
Dicer inh: -1.4

Results for Cc1ccc(N2C(=O)C3CCC(C)CC3C2=O)cc1 (centres undefined) ?
Dicer inh: 0.19

Results for CCc1cc2c(=O)c(-c3nc4ccccc4[nH]3)coc2c(CN2CCCC(C)C2)c1O (centres undefined) ?
Dicer inh: 3.3*

How did CC(=O)Nc1ccc(S(=O)(=O)Nc2nc(C)cc(C)n2)cc1 do in these assays?
Dicer inh: -1.6

What do the screens show for `CCNC(=S)Nc1ccc(S(=O)(=O)Nc2cc(C)on2)cc1`?
Dicer inh: -0.3

What do the screens show for `COc1ccc(-c2cc(-c3ccccc3)n3ncnc3n2)cc1`?
Dicer inh: -0.22

What do the screens show for `COc1ccc(-c2nc(N)nc(SC)c2C#N)cc1`?
Dicer inh: -5.1

What do the screens show for `Cc1nc2ccccn2c1-c1csc(Nc2ccccn2)n1`?
Dicer inh: 9.1

What do the screens show for `COc1ccccc1C(=O)CC1(O)C(=O)N(CCc2ccccc2)c2ccc(Br)cc21` (centres undefined)?
Dicer inh: 4.3*

What do the screens show for `OCC1c2ccccc2Oc2ccccc21`?
Dicer inh: -0.34

What do the screens show for `CCCN1C(=O)C(O)(CC(=O)c2ccccc2)c2ccccc21` (centres undefined)?
Dicer inh: -2

How did COc1ccccc1CN1CCN(Cc2c[nH]c3ccccc23)CC1 do in these assays?
Dicer inh: 2

Results for COc1ccc(NS(=O)(=O)c2ccc(F)cc2)cc1OC1CCCC1 ?
Dicer inh: -0.39

What do the screens show for `CS/C(=C/C(=O)c1cccs1)Nc1ccccc1Cl`?
Dicer inh: -1.3

How did CCN1C(=O)C(C(=O)c2ccc(OC)cc2)SC1=S (centres undefined) do in these assays?
Dicer inh: -1.1

What do the screens show for `COc1cc(C2Nc3cccc4cccc(c34)N2)ccc1O`?
Dicer inh: 3.6*

How did O=C(NC(=S)NCC1CC1)c1ccccc1 do in these assays?
Dicer inh: -0.16

What do the screens show for `COc1ccc(C(=O)Oc2cccc3cccnc23)cc1OC`?
Dicer inh: 2.1

What do the screens show for `COCCCN/C=C(\C#N)S(=O)(=O)c1ccc(Cl)cc1`?
Dicer inh: -2.4

How did COc1ccc(C2/C(=C(\O)c3ccc(C)cc3)C(=O)C(=O)N2CCCn2ccnc2)c(OC)c1 (centres undefined) do in these assays?
Dicer inh: -5.6

How did CCOc1ccc(/C(O)=C2/C(=O)C(=O)N(CCCOC)C23C(=O)N(CC)c2ccccc23)cc1 (centres undefined) do in these assays?
Dicer inh: -7.4

Results for N#Cc1c(NC(=O)CSc2nnnn2-c2ccccc2)sc2c1CCCC2 ?
Dicer inh: -1.4

What do the screens show for `COc1cc2nc(-c3cccc(Br)c3)oc(=O)c2cc1OC`?
Dicer inh: 27*

What do the screens show for `C=CCSC1=NNC(c2ccc(C(C)(C)C)cc2)=NN1`?
Dicer inh: -0.75

What do the screens show for `Cc1cccc(NC(=O)/C=C/C(=O)O)c1`?
Dicer inh: -0.11

How did CC(C)(C)C(=O)OCC(=O)c1cc(C(F)(F)F)cc(C(F)(F)F)c1 do in these assays?
Dicer inh: 0.7

What do the screens show for `CSc1nc(C)nc(Nc2ccccc2)c1C#N`?
Dicer inh: -0.75

How did CCOC(=O)CSc1nc2c(cc1C#N)CCCCC2 do in these assays?
Dicer inh: 0.49
